Outcome and Potency data for nine compounds are collected here from PubChem BioAssay (Tox21).

A number with no mark means an inactive call. Results filed as inconclusive are left out. Activity calls are given as the source filed them. Unless noted, the call rests on the fitted dose curve; in most records, active means well fitted curve in the direction sought with a large enough effect in the repeat runs; inconclusive means weak or mixed curves; inactive means no such curve, though single readings can be large; an effect the other way counts as inactive or inconclusive.

A short description of test [1]: qHTS assay to identify small molecule antagonists of the estrogen receptor beta (ER-beta) signaling pathway - cell viability counter screen (AID 1259382).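 Further: HEK293T cells carrying ER-beta-UAS-bla reporter stimulated with estradiol; series mostly up to about 92 µM; nearly all actives have a fitted effect of over 55% in size.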 The method in brief:
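Luminescent ATP read-out (CellTiter-Glo, 30 min, RT) taken in the same wells as the bla reporter assay. HEK293T ER-beta-UAS-bla cells in 2% charcoal-stripped FBS were exposed to compounds with 1nM E2 for 16 hr at 37C.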
(qHTS replaces the single test concentration by a dilution series.)

In test [2] the target is Estrogen receptor (Homo sapiens) (UniProt P03372). Put plainly: qHTS assay to identify small molecule agonists of the estrogen receptor alpha (ER-alpha) signaling pathway in the presence of an antagonist (AID 1259383; calls by dose curve; further: nearly all actives have a fitted effect of over 15% in size; further: potency means the concentration at half of the fitted maximal effect; on activation: top concentration of the series differs between compounds). In a few lines: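 Luciferase luminescence (ONE-Glo, 30min at room temperature) measured in VM7Luc4E2 cells after 22hr compound exposure at 15 concentrations, with 10.0nM ICI-182,780 final present; cells express endogenous ER-alpha and carry four EREs upstream of luciferase.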
Estrogen receptor (Homo sapiens), sequence (P03372 whole entry, looked up): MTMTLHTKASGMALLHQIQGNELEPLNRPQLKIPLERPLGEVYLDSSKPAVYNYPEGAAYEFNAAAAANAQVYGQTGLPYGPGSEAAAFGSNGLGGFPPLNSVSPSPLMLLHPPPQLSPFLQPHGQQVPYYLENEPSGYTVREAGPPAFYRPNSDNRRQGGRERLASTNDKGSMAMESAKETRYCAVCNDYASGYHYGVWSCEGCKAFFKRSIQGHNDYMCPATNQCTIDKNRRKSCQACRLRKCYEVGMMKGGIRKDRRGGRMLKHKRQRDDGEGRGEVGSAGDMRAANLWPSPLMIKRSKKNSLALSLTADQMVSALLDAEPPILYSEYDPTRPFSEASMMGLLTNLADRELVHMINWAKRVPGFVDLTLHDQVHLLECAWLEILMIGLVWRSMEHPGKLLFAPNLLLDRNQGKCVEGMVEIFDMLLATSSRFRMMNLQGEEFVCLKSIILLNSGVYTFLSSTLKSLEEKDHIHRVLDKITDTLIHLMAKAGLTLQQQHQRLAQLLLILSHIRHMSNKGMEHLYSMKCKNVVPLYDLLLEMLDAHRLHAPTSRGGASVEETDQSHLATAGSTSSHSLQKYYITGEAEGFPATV

A short description of test [3]: qHTS assay to identify small molecule agonists or antagonists of the thyroid stimulating hormone receptor (TSHR) signaling pathway - wild type cell line counter screen (AID 1259384; calls by dose curve). The method in brief: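 Wild-type Hek293 cells, 800/well, 18 h at 37C, then compound with Ro20-1724 for 30 min RT. cAMP by HTRF (cAMP-d2/anti-cAMP cryptate), 1 h RT, fluorescence read. 15 concentrations, triplicates.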

Test [4] deals with Thyrotropin receptor (Homo sapiens) (UniProt P16473). Kind of test: qHTS assay to identify small molecule antagonists of the thyroid stimulating hormone receptor (TSHR) signaling pathway (AID 1259385; calls by dose curve; further: nearly all actives have a fitted effect of over 20% in size). In a few lines:
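TSHR-HEK293 cells (800/well) plated 18 h, then compounds with Ro20-1724 and TSH at 1.5 ng/mL final, 30 min at room temperature. cAMP quantified by HTRF (cAMP-d2/anti-cAMP-cryptate, 1 h); 15 concentrations in triplicate.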

The nature of test [5]: qHTS assay to identify small molecule agonists of the estrogen receptor alpha (ER-alpha) signaling pathway in the presence of an antagonist - cell viability counter screen (AID 1259386). Further: series mostly up to about 92 µM; nearly all actives have a fitted effect of over 30% in size. In a few lines: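 Read-out: CellTiter-Fluor fluorescence after 1hr reagent incubation, measured in the same wells as the luciferase readout. VM7Luc4E2 cells were exposed to 15 compound concentrations with 10.0nM ICI-182,780 for 22hr at 37C.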

The target in test [6] is Progesterone receptor (Homo sapiens) (UniProt P06401). Put plainly: qHTS assay to identify small molecule agonists of the progesterone receptor (PR) signaling pathway (AID 1346784; calls by dose curve; further: nearly all actives have a fitted effect of over 30% in size; further: potency means the concentration at half of the fitted maximal effect). In a few lines:
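HEK 293T PR-UAS-bla reporter cells, 2% charcoal-stripped FBS; 6 hr settle at 37C/5% CO2, compound (DMSO) 16 hr, LiveBLAzer B/G FRET substrate 2 hr RT, fluorescence intensity read.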

For test [7] the target is unchanged. Kind of test: qHTS assay to identify small molecule antagonists of the progesterone receptor (PR) signaling pathway (AID 1346795; active means well fitted inhibition curve with a large enough effect in the signal ratio in the repeat runs, not every such curve was filed as active; the % refers to the signal ratio). In a few lines:
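Beta-lactamase reporter, HEK293T PR-UAS-bla line; 2% charcoal-stripped FBS; 6 hr pre-incubation, 37C/5% CO2. Compound + R5020 1 nM final, 16 hr. LiveBLAzer B/G FRET substrate, 2 hr RT; fluorescence intensity read.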

Test [8] in a line: qHTS assay to identify small molecule antagonists of the progesterone receptor (PR) signaling pathway - cell viability counter screen (AID 1346798). Further: series mostly up to about 92 µM; nearly all actives have a fitted effect of over 50% in size. The method in brief:
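Luminescence readout (CellTiter-Glo, 30 min, RT) of viability in PR-UAS-bla HEK293T cells exposed to compound and R5020 agonist for 16 hr at 37C, 5% CO2; run in the same wells as the beta-lactamase reporter read.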

The nature of test [9]: qHTS assay to identify small molecule antagonists of the TGF-beta/Smad signaling pathway - cell viability counter screen (AID 1346824). Further: nearly all actives have a fitted effect of over 50% in size. In a few lines:
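SBE-bla HEK 293T cells, incubated overnight, then compound plus 0.25 ng/mL TGF-beta1 (stock added) for 5 hr at 37 C. Viability was read in the same wells by CellTiter-Glo luminescence after 30 min at room temperature.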

Test [10] is described as follows: qHTS assay to identify small molecule agonists of the TGF-beta/Smad signaling pathway - cell viability counter screen (AID 1346829). Further: top concentration of the series differs between compounds; nearly all actives have a fitted effect of over 45% in size. The method in brief:
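Compound-treated SBE-bla HEK 293T cells (5 hr, 37 C) were assessed for viability with CellTiter-Glo in parallel with the reporter read.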

A short description of test [11]: qHTS assay to identify small molecule agonists of the TGF-beta/Smad signaling pathway (AID 1346859; active means well fitted activation curve with a large enough effect in the signal ratio in the repeat runs, not every such curve was filed as active; the % refers to the signal ratio; further: series mostly up to about 77 µM). In a few lines: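 Read-out: fluorescence at 460 and 530 nm (405 nm excitation) after a 2 hr room-temperature incubation with beta-lactamase FRET substrate. SBE-bla HEK 293T cells had been treated with test compounds for 5 hr at 37 C.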
Test [12] is described as follows: Human pregnane X receptor (PXR) small molecule agonists, qHTS cell viability counter screen (AID 1346977). Further: nearly all actives have a fitted effect of over 50% in size. In a few lines:
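Fluorescence read-out (CellTiter-Fluor) of viability in PXR-Luc HepG2 cells, multiplexed with the luciferase agonist read. Compounds in DMSO added after 5hr plating; 24hr total exposure at 37C, 5% CO2.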

Test [13] can be described thus: Caspase-3/7 induction in HepG2 cells by small molecules, qHTS assay (AID 1346978). Further: nearly all actives have a fitted effect of over 15% in size. In a few lines: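 Wild-type HepG2 cells, 2,000/well, settled 5 hr at 37 C and 5% CO2, then compound-treated for 17 hr; caspase-3/7 activity read by luminescent Caspase-Glo 3/7 after 30 min at room temperature.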
A short description of test [14]: Caspase-3/7 induction in CHO-K1 cells by small molecules, qHTS cell viability counter screen (AID 1346979). Further: nearly all actives have a fitted effect of over 35% in size. In a few lines:
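CHO-K1 wt, 1,500 cells/well; 5hr pre-incubation 37C/5% CO2; compound pin transfer (DMSO); 16hr exposure; CellTiter-Fluor added, 1hr, fluorescence read.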

The nature of test [15]: Caspase-3/7 induction in CHO-K1 cells by small molecules, qHTS assay (AID 1346980). Further: nearly all actives have a fitted effect of over 15% in size. The method in brief: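 Wild-type CHO-K1 cells exposed to compounds for 17hr at 37 C, 5% CO2. Caspase-3/7 activity then measured by Caspase-Glo 3/7 luminescence after 30min at room temperature.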
The nature of test [16]: Caspase-3/7 induction in HepG2 cells by small molecules, qHTS cell viability counter screen (AID 1346981). Further: series mostly up to about 92 µM; nearly all actives have a fitted effect of over 30% in size. The method in brief:
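Fluorescence read-out of live-cell protease activity (CellTiter-Fluor) after 1 hr with reagent. This was measured in the same wells as the caspase-3/7 luminescence, on HepG2 cells exposed to DMSO-dissolved compounds for 16 hr at 37 C.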

The nature of test [17]: qHTS assay to identify small molecule agonists of the progesterone receptor (PR) signaling pathway - cell viability counter screen (AID 1346799; calls by dose curve; further: nearly all actives have a fitted effect of over 45% in size). The method in brief:
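HEK293T PR-UAS-bla, 3,000 cells/well, 2% charcoal-stripped FBS; 6 h settle, compound 16 h at 37C/5% CO2; LiveBLAzer 2 h RT, then CellTiter-Glo 30 min RT, luminescence read.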

The target in test [18] is Thyrotropin-releasing hormone receptor (Homo sapiens) (UniProt P34981). Put plainly: qHTS assay to identify small molecule antagonists of the thyrotropin-releasing hormone receptor (TRHR) signaling pathway (AID 1346877; active means well fitted inhibition curve with a large enough effect in the repeat runs, not every such curve was filed as active; further: series mostly up to about 51 µM). In a few lines: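 HEK293/TRHR cells, 18 h, 37 °C; Ca2+ dye 2 h; cpd 5 min RT; TRH 1 nM final; fluorescence read 3 min, 1 s intervals; 15 concs, triplicate.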
Thyrotropin-releasing hormone receptor (Homo sapiens), sequence (P34981 whole entry, looked up): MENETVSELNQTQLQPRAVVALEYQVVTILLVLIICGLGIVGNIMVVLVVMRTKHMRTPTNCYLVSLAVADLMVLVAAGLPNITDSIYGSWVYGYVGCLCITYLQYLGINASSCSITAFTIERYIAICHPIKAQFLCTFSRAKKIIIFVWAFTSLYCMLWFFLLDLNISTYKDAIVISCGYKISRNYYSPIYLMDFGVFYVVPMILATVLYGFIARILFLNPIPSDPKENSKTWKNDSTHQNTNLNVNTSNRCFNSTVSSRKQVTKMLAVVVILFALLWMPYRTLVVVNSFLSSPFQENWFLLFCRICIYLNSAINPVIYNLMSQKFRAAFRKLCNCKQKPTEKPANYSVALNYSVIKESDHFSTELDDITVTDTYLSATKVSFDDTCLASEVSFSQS

The target is the same in test [19]. Kind of test: qHTS assay to identify small molecule agonists of the thyrotropin-releasing hormone receptor (TRHR) signaling pathway (AID 1346891; calls by dose curve;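 further: HEK293 cells expressing TRHR with calcium dye readout; series mostly up to about 58 µM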). In a few lines: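 HEK293/TRHR cells, 1500 per well, 18 h 37 °C; Ca dye 2 h 37 °C; pin-tool compound addition (agonist mode); kinetic fluorescence 3 min, 1 s reads; 15 concentrations, triplicate.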

Thyrotropin receptor (Homo sapiens), sequence (P16473 whole entry, looked up): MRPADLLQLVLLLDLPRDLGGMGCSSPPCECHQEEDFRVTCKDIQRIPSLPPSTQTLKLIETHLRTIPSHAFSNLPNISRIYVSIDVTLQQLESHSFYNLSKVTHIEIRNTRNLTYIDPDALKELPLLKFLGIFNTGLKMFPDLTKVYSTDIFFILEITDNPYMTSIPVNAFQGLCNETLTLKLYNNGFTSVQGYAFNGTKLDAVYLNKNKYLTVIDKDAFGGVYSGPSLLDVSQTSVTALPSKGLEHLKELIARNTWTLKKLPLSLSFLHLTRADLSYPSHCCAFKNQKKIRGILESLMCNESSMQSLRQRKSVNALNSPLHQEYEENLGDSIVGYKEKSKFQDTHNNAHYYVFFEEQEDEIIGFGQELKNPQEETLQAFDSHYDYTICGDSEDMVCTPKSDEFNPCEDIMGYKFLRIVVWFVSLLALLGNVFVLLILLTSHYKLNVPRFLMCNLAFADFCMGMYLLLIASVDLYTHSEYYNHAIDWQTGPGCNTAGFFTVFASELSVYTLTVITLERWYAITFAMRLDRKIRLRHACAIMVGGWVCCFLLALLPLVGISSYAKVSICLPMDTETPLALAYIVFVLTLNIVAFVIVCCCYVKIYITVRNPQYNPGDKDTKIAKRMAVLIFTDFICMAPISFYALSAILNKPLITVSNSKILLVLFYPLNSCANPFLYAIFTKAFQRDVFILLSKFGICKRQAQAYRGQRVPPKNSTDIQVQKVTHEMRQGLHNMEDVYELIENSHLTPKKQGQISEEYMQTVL
Progesterone receptor (Homo sapiens), sequence (P06401 whole entry, looked up): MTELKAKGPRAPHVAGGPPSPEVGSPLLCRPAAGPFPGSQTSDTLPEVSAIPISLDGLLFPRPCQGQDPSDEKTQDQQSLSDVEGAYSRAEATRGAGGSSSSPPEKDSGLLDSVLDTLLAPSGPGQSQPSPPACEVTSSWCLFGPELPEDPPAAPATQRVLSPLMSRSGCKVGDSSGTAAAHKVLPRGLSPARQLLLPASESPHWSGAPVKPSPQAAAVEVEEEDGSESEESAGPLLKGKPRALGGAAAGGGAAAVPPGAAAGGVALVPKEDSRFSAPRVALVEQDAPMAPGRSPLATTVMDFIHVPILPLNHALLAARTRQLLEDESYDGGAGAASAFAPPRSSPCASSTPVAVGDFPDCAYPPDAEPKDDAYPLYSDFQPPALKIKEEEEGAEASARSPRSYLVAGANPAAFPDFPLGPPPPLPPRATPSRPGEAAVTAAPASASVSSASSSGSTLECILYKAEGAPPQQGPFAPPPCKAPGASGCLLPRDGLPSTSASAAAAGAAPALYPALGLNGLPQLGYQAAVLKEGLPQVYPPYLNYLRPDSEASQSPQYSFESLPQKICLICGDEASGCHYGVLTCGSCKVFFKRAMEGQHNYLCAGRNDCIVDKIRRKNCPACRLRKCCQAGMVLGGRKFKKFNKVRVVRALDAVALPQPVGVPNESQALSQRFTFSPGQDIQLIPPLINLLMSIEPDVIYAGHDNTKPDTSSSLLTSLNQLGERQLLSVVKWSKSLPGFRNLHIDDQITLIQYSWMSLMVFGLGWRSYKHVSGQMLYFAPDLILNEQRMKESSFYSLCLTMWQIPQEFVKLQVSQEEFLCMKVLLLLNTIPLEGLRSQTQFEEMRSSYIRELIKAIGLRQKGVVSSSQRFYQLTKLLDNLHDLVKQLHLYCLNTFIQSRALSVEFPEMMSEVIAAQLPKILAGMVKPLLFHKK

Regarding `CC(C)OC(=O)OCOP(=O)(CO[C@H](C)Cn1cnc2c(N)ncnc21)OCOC(=O)OC(C)C`, the call in test [1], in [3], in test [4], in test [5], in [8] and in [9] was inactive. The outcome in [10], in test [11], in test [12], in test [13], in [15] and in test [16] was inactive. The Potency result in test [2], in [6], in [7] and in [14] was “inactive” each time.
As to `COC(=O)CCCCC(=O)O`, the call in test [1], in [3], in test [4], in test [5], in test [17] and in test [9] was inactive. In addition, the outcome in test [10], in [11], in test [12], in test [13], in [15] and in test [16] was inactive. For the same compound, the Potency result in [2], in test [6], in [7] and in [14] was “inactive” in each case.
For `CC1CC(=O)CC(C)(C)C1` (stereo not drawn), the compound was classed as inactive in test [1], in test [3], in test [4], in test [5], in [17] and in test [9]. The compound was classed as inactive in [10], in test [11], in test [12], in test [13], in test [15] and in test [16]. Moreover, the Potency entry in test [2], in test [6], in test [7] and in [14] was “inactive” throughout.
As for `O=C(O)c1cc2ccccc2nc1C(=O)O`, the result in test [1], in test [3], in test [4], in test [5], in test [8] and in test [17] was inactive. The result in test [9], in test [10], in [11], in test [18], in test [12] and in [13] was inactive. Also, the compound was called inactive in test [15] and in [16]. In addition, the Potency result in test [2], in test [6] and in [14] was “inactive” throughout.
On to `C=CCCCCCCCCC(=O)OCCCC`, for which the call in test [1], in test [3], in [4], in test [5], in test [17] and in test [9] was inactive. The outcome in [10], in test [11], in test [19], in test [12], in test [13] and in [15] was inactive. Also, the Potency entry in [2], in test [6], in test [7] and in test [14] was “inactive” in each case.
For `Cc1ccc2c(c1)C(=O)c1ccccc1C2=O`, the compound was classed as inactive in [1], in [3], in [4], in [5], in test [9] and in test [10]. Moreover, the result in test [11], in [18], in [19], in test [12], in test [13] and in test [15] was inactive. In addition, the call in [16] was inactive. In [2], the Potency is 3.84 µM (active). Besides, the Potency entry in test [6], in test [7] and in test [14] was “inactive” in each case.
On to `NCC1(Cc2noc(=O)[nH]2)CCCCC1`, for which the outcome in test [1], in [3], in [4], in [5], in test [17] and in test [9] was inactive. The outcome in test [10], in test [11], in [12], in [13], in test [15] and in test [16] was inactive. The Potency entry in [2], in test [6], in test [7] and in test [14] was “inactive” in each case.
Take `CCCCCc1cccc(=O)o1`: the compound was classed as inactive in [1], in test [3], in test [4], in test [5], in test [8] and in [17]. Moreover, the outcome in test [9], in test [10], in [12], in test [13], in test [15] and in test [16] was inactive. The Potency entry in [2], in test [6], in test [7] and in [14] was “inactive” each time.
As to `C[C@]12CCC(=O)C=C1CC[C@H]1[C@@H]3CC[C@](O)(C(=O)CO)[C@@]3(C)C[C@H](O)[C@@]12F`, the compound was classed as inactive in test [1], in test [3], in [4], in test [5], in [8] and in [9]. The call in test [10], in test [11], in test [18], in test [19], in [12] and in test [13] was inactive. For the same compound, the result in test [15] and in test [16] was inactive. Also, the Potency entry in [2], in test [7] and in test [14] was “inactive” throughout. The Potency in test [6] was 1.68 µM (active).
